Measurements: PubChem BioAssay (EPA / NIEHS)
Calls of active or inactive are those of the source. The calls were made as follows: active = hit-call score of the fitted dose curve at least 0.9, where 1 is the maximum; inactive = score below 0.9.

Legend:
[1] = read-out: Human Leukocyte Antigen - DR isotype (HLADR), HLA-DRA (gene 3122); experiment: BSK_BE3C_HLADR: BioMAP Diversity Plus: BE3C Assay for Human Leukocyte Antigen - DR isotype (HLADR) Biomarker Activity (AID 2283032); conditions: primary human bronchial epithelial cells; actives raise or lower the signal
Outline: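 Primary human bronchial epithelial cells (BE3C); 24 h chemical exposure; HLA-DR by ELISA; bidirectional curve fit vs DMSO baseline.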

[2] = read-out: Monokine induced gamma interferon (MIG), CXCL9 (gene 4283); experiment: BSK_BE3C_MIG: BioMAP Diversity Plus: BE3C Assay for Monokine induced gamma interferon (MIG) Biomarker Activity (AID 2283035); conditions: primary human bronchial epithelial cells; actives raise or lower the signal
Outline: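 Dose cells (human primary bronchial epithelial), incubate 24 h, quantify MIG by ELISA, then fit concentration–response in both directions relative to DMSO control.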

[3] = read-out: Transforming growth factor beta 1 (TGFb1), TGFB1 (gene 7040); experiment: BSK_BE3C_TGFb1: BioMAP Diversity Plus: BE3C Assay for Transforming growth factor beta 1 (TGFb1) Biomarker Activity (AID 2283036); conditions: primary human bronchial epithelial cells; actives raise or lower the signal
Outline: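 Read-out: ELISA for TGF-b1 in primary human bronchial epithelial cultures, 24 h post-dose. Bidirectional curve fitting vs DMSO control; gain or loss of signal both scored.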

[4] = read-out: Plasminogen activator inhibitor-1 (PAI1), SERPINE1 (gene 5054); experiment: BSK_BE3C_PAI1: BioMAP Diversity Plus: BE3C Assay for Plasminogen activator inhibitor-1 (PAI1) Biomarker Activity (AID 2283037); conditions: primary human bronchial epithelial cells; actives raise or lower the signal
Outline: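 ELISA read-out of PAI-1 from human bronchial epithelial primary cells, 24 h post-dosing; bidirectional curve fit vs DMSO baseline, gain or loss of signal scored.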

[5] = read-out: urokinase plasminogen activator (uPA), PLAU (gene 5328); experiment: BSK_BE3C_uPA: BioMAP Diversity Plus: BE3C Assay for urokinase plasminogen activator (uPA) Biomarker Activity (AID 2283038); conditions: primary human bronchial epithelial cells; actives raise or lower the signal
Outline: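 Primary human bronchial epithelial cells, uPA measured by ELISA 24 h after dosing. Bidirectional change relative to DMSO; cytotoxicity checked in parallel cultures by sulforhodamine B total-protein staining.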

[6] = read-out: Urokinase-type plasminogen activator receptor (uPAR), PLAUR (gene 5329); experiment: BSK_BE3C_uPAR: BioMAP Diversity Plus: BE3C Assay for Urokinase-type plasminogen activator receptor (uPAR) Biomarker Activity (AID 2283039); conditions: primary human bronchial epithelial cells; actives raise or lower the signal
Outline: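 ELISA readout of uPAR on human lung primary bronchial epithelial cells, 24 h post-dosing. Bidirectional curve fit relative to DMSO vehicle baseline; gain or loss of signal both scored.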

[7] = read-out: Interleukin-6 (IL6), IL6 (gene 3569); experiment: BSK_CASM3C_IL6: BioMAP Diversity Plus: CASM3C Assay for Interleukin-6 (IL6) Biomarker Activity for (AID 2283040); conditions: primary human coronary artery smooth muscle cells; actives raise or lower the signal
[8] = read-out: Tissue plasminogen activator (tPA), PLAT (gene 5327); experiment: BSK_BE3C_tPA: BioMAP Diversity Plus: BE3C Assay for Tissue plasminogen activator (tPA) Biomarker Activity (AID 2283041); conditions: primary human bronchial epithelial cells; actives raise or lower the signal
Outline: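 ELISA read-out of tPA on human primary bronchial epithelial cells, 24 h post-dosing; bidirectional fit vs DMSO negative control/baseline.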

[9] = read-out: Interleukin-8 (IL8), CXCL8 (gene 3576); experiment: BSK_CASM3C_IL8: BioMAP Diversity Plus: CASM3C Assay for Interleukin-8 (IL8) Biomarker Activity (AID 2283042); conditions: primary human coronary artery smooth muscle cells; actives raise or lower the signal;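 also: IL-8 protein level quantified by ELISA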
[10] = read-out: Human Leukocyte Antigen - DR isotype (HLADR), HLA-DRA (gene 3122); experiment: BSK_CASM3C_HLADR: BioMAP Diversity Plus: CASM3C Assay for Human Leukocyte Antigen - DR isotype (HLADR) Biomarker Activity (AID 2283043); conditions: primary human coronary artery smooth muscle cells; actives raise or lower the signal;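 also: cell-surface HLA-DR protein level quantified by ELISA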
[11] = read-out: Macrophage colony-stimulating factor (MCSF), CSF1 (gene 1435); experiment: BSK_CASM3C_MCSF: BioMAP Diversity Plus: CASM3C Assay for Macrophage colony-stimulating factor (MCSF) Biomarker Activity (AID 2283044); conditions: primary human coronary artery smooth muscle cells; actives raise or lower the signal;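 also: M-CSF protein amount quantified by ELISA after 24 h exposure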
[12] = read-out: Low-density lipoprotein receptor (LDLR), LDLR (gene 3949); experiment: BSK_CASM3C_LDLR: BioMAP Diversity Plus: CASM3C Assay for Low-density lipoprotein receptor (LDLR) Biomarker Activity (AID 2283045); conditions: primary human coronary artery smooth muscle cells; actives raise or lower the signal;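 also: LDLR protein level on the cell surface quantified by ELISA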
[13] = read-out: Monocyte Chemoattractant Protein-1 (MCP1), CCL2 (gene 6347); experiment: BSK_CASM3C_MCP1: BioMAP Diversity Plus: CASM3C Assay for Monocyte Chemoattractant Protein-1 (MCP1) Biomarker Activity (AID 2283046); conditions: primary human coronary artery smooth muscle cells; actives raise or lower the signal;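 also: MCP-1 level quantified by ELISA 24 h after dosing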
[14] = BSK_CASM3C_Proliferation: Cell Proliferation Assessment in the BioMAP Diversity Plus: CASM3C Assay (AID 2283047); conditions: primary human coronary artery smooth muscle cells;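 also: sulforhodamine B total protein stain as relative cell number at 560 nm; sub-confluent cells exposed 48 h before staining; fitted both ways against DMSO so gain or loss of cell number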
[15] = read-out: Monokine induced gamma interferon (MIG), CXCL9 (gene 4283); experiment: BSK_CASM3C_MIG: BioMAP Diversity Plus: CASM3C Assay for Monokine induced gamma interferon (MIG) Biomarker Activity (AID 2283048); conditions: primary human coronary artery smooth muscle cells; actives raise or lower the signal;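 also: MIG protein level measured by ELISA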
[16] = read-out: serum amyloid A (SAA), SAA1 (gene 6288); experiment: BSK_CASM3C_SAA: BioMAP Diversity Plus: CASM3C Assay for serum amyloid A (SAA) Biomarker Activity (AID 2283049); conditions: primary human coronary artery smooth muscle cells; actives raise or lower the signal;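 also: SAA protein level quantified by ELISA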
[17] = BSK_CASM3C_SRB: Viability Assessment in the BioMAP Diversity Plus: CASM3C Assay (AID 2283050); conditions: primary human coronary artery smooth muscle cells;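 also: total protein by SRB staining as cytotoxicity measure in parallel cultures; cells exposed to compound for 24 h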
[18] = read-out: Thrombomodulin, THBD (gene 7056); experiment: BSK_CASM3C_Thrombomodulin: BioMAP Diversity Plus: CASM3C Assay for Thrombomodulin Biomarker Activity (AID 2283051); conditions: primary human coronary artery smooth muscle cells; actives raise or lower the signal;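 also: thrombomodulin protein level measured by ELISA 24 h after dosing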
[19] = read-out: Interferon-gamma inducible Protein 10 (IP10), CXCL10 (gene 3627); experiment: BSK_BE3C_IP10: BioMAP Diversity Plus: BE3C Assay for Interferon-gamma inducible Protein 10 (IP10) Biomarker Activity (AID 2283034); conditions: primary human bronchial epithelial cells; actives raise or lower the signal
Outline: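 ELISA readout of IP-10 in BE3C system: primary human bronchial epithelial cells, 24 h post-dosing; bidirectional curve fit vs DMSO baseline.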

Measured: AC50

Cc1cc(C)cc(C)c1
inactive: [1] | [2] | [3] | [4] | [5] | [6] | [7] | [8] | [9] | [10] | [11] | [12] | [13] | [14] | [15] | [16] | [17] | [18]

Oc1c(Cl)cc(Cl)cc1Cl
inactive: [1] | [2] | [3] | [4] | [6] | [7] | [8] | [9] | [10] | [11] | [12] | [13] | [14] | [15] | [16] | [17] | [18]

Cc1cccc(OP(=O)(Oc2cccc(C)c2)Oc2cccc(C)c2)c1
active: [4] 2.76 µM | [5] 0.016 µM | [8] 0.677 µM | [11] 0.139 µM | [13] 0.075 µM
inactive: [1] | [2] | [3] | [6] | [7] | [9] | [10] | [12] | [14] | [15] | [16] | [17] | [18]

Cc1c([N+](=O)[O-])c(C)c([N+](=O)[O-])c(C(C)(C)C)c1[N+](=O)[O-]
inactive: [1] | [19] | [2] | [3] | [4] | [5] | [6] | [7] | [8] | [9] | [10] | [11] | [12] | [13] | [14] | [15] | [16] | [17] | [18]

O=[N+]([O-])c1ccc(Nc2ccccc2)cc1
inactive: [1] | [19] | [2] | [3] | [4] | [6] | [7] | [8] | [9] | [10] | [11] | [12] | [13] | [14] | [15] | [16] | [17] | [18]

CCCCOC(=O)COC(=O)c1ccccc1C(=O)OCCCC
inactive: [1] | [2] | [4] | [6] | [7] | [8] | [9] | [10] | [11] | [12] | [13] | [14] | [15] | [16] | [17] | [18]

N#CCCC(Br)(C#N)CBr (centres undefined)
active: [1] 27.9 µM | [19] 28.1 µM | [2] 36.8 µM | [3] 20 µM | [4] 20 µM | [6] 20 µM | [7] 20 µM | [8] 9.86 µM | [9] 20 µM | [10] 8.75 µM | [11] 20 µM | [12] 12.2 µM | [13] 20 µM | [14] 3.93 µM | [15] 33.8 µM | [16] 11.8 µM | [17] 20 µM | [18] 20 µM
